What is called viability is a read-out of living cells in per cent, often relative to untreated cells.

This note sets out measurements from PubChem BioAssay (NCATS).

Inconclusive results are not listed. Values without a mark were called inactive. The source made the active and inactive calls. Calls come from the whole dose curve; as a rule, active = well fitted cell-killing curve with a large enough effect; inconclusive = small, poorly fitted or top-dose-only effect, or effect the other way; inactive = no such curve, though single readings can be large or run the other way.

The nature of assay [1]: Quantitative High-Throughput drug screen in 47 multiple myeloma cell lines against the NCATS MIPE library collection: LP1_DSMZ cell viability assay (AID 1918982). Note: nearly all actives have a fitted effect of over 35% in size. The gist of the method: (§1)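 Viability after 48 h drug exposure was measured as ATP-dependent luminescence. Cells, 500 per well, sat at 37 °C under 5% CO2; DMSO wells set 100%, media-only wells 0%.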
A short description of assay [2]: Quantitative High-Throughput drug screen in 47 multiple myeloma cell lines against the NCATS MIPE library collection: KMS34_JCRB cell viability assay (AID 1918985). Note: nearly all actives have a fitted effect of over 40% in size. In outline:
as §1

A short description of assay [3]: Quantitative High-Throughput drug screen in 47 multiple myeloma cell lines against the NCATS MIPE library collection: OCIMY7_PLB cell viability assay (AID 1918987). Note: nearly all actives have a fitted effect of over 65% in size. To be noted: OCI-MY7 myeloma viability, CellTiter-Glo ATP, 48 h; viability (% of DMSO): at 45.8 µM (top of the series). The gist of the method:
as §1
On the technique in general: ATP-based viability assays read luminescence as a measure of living cells.

A short description of assay [4]: Quantitative High-Throughput drug screen in 47 multiple myeloma cell lines against the NCATS MIPE library collection: OCIMY5_PLB cell viability assay (AID 1918988). Note: nearly all actives have a fitted effect of over 65% in size. The gist of the method: as §1
The nature of assay [5]: Quantitative High-Throughput drug screen in 47 multiple myeloma cell lines against the NCATS MIPE library collection: SKMM1_PLB cell viability assay (AID 1919863). Note: nearly all actives have a fitted effect of over 35% in size. To be noted: SKMM1 myeloma viability, CellTiter-Glo ATP, 48 h; viability: active compounds read low. The gist of the method:
as §1

A short description of assay [6]: Quantitative High-Throughput drug screen in 47 multiple myeloma cell lines against the NCATS MIPE library collection: U266_ATCC cell viability assay (AID 1919864). Note: nearly all actives have a fitted effect of over 35% in size. In outline: as §1
Assay [7] can be described thus: Quantitative High-Throughput drug screen in 47 multiple myeloma cell lines against the NCATS MIPE library collection: XG6_PLB cell viability assay (AID 1919865). Note: nearly all actives have a fitted effect of over 40% in size. In outline:
as §1

Assay [8] can be described thus: Quantitative High-Throughput drug screen in 47 multiple myeloma cell lines against the NCATS MIPE library collection: XG1_PLB cell viability assay (AID 1919866). Note: nearly all actives have a fitted effect of over 35% in size. The gist of the method: as §1
The nature of assay [9]: Quantitative High-Throughput drug screen in 47 multiple myeloma cell lines against the NCATS MIPE library collection: PCM6_Riken cell viability assay (AID 1919870). Note: nearly all actives have a fitted effect of over 30% in size. The gist of the method: as §1
Assay [10] can be described thus: Quantitative High-Throughput drug screen in 47 multiple myeloma cell lines against the NCATS MIPE library collection: RPMI8226_ATCC cell viability assay (AID 1919871). Note: nearly all actives have a fitted effect of over 30% in size. The gist of the method: as §1
Assay [11] is described as follows: Quantitative High-Throughput drug screen in 47 multiple myeloma cell lines against the NCATS MIPE library collection: OPM2_DSMZ cell viability assay (AID 1919872). Note: nearly all actives have a fitted effect of over 30% in size. The gist of the method: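 CellTiter-Glo ATP luminescence gave viability after 48 h compound treatment at 37C of 500 multiple myeloma cells per well. Normalisation used DMSO-only wells as 100% and media-only wells as 0% viability; primary qHTS of approved and investigational drugs.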

Assay [12] is described as follows: Quantitative High-Throughput drug screen in 47 multiple myeloma cell lines against the NCATS MIPE library collection: KMS28BM_JCRB cell viability assay (AID 1919874). Note: nearly all actives have a fitted effect of over 35% in size. The gist of the method:
as §1

The nature of assay [13]: Quantitative High-Throughput drug screen in 47 multiple myeloma cell lines against the NCATS MIPE library collection: KMS28PE_JCRB cell viability assay (AID 1918983). Note: nearly all actives have a fitted effect of over 35% in size. The gist of the method: as §1
Assay [14] is described as follows: Quantitative High-Throughput drug screen in 47 multiple myeloma cell lines against the NCATS MIPE library collection: L363_DSMZ cell viability assay (AID 1918984). Note: nearly all actives have a fitted effect of over 40% in size. To be noted: L363 myeloma viability, CellTiter-Glo ATP luminescence, 48 h; viability (% of control): at 45.8 µM (top of the series). The gist of the method: as §1
Assay [15] in a line: Quantitative High-Throughput drug screen in 47 multiple myeloma cell lines against the NCATS MIPE library collection: OPM1_PLB cell viability assay (AID 1918989). Note: nearly all actives have a fitted effect of over 40% in size. The gist of the method:
as §1

A short description of assay [16]: Quantitative High-Throughput drug screen in 47 multiple myeloma cell lines against the NCATS MIPE library collection: VP6_DJ cell viability assay (AID 1919867). Note: nearly all actives have a fitted effect of over 40% in size. In outline: as §1
Assay [17] in a line: Quantitative High-Throughput drug screen in 47 multiple myeloma cell lines against the NCATS MIPE library collection: KMS11_JCRBsus cell viability assay (AID 1919873). Note: nearly all actives have a fitted effect of over 50% in size. The gist of the method:
as §1

Assay [18] can be described thus: Quantitative High-Throughput drug screen in 47 multiple myeloma cell lines against the NCATS MIPE library collection: UTMC2_PLB cell viability assay (AID 1919868). Note: nearly all actives have a fitted effect of over 55% in size. To be noted: CellTiter-Glo ATP luminescence, 48 h; viability (% of DMSO control): at 45.8 µM (top of the series). In outline:
as §1

Assay [19] in a line: Quantitative High-Throughput drug screen in 47 multiple myeloma cell lines against the NCATS MIPE library collection: PE2_PLB cell viability assay (AID 1919869). Note: nearly all actives have a fitted effect of over 35% in size. The gist of the method: as §1
Potency is the fitted concentration of half-maximal effect.

As for `CNC1[C@H](O)C(O[C@@H]2C(O)C(O[C@H]3O[C@H]([C@@H](C)NC)CC[C@H]3N)[C@@H](N)C[C@H]2N)OC[C@]1(C)O` (stereo partly specified), the Potency result in assay [1], in assay [2], in assay [3], in [4], in assay [6] and in assay [7] was “inactive” in each case. The Potency entry in assay [9], in assay [10], in assay [11] and in assay [12] was “inactive” throughout. The viability in assay [5] is 103%. Further, in assay [8], the Potency was 18.7 µM (active).

`O=C(Nc1ncc(SCCN2CCCC2)s1)[C@]1(c2ccc(S(=O)(=O)C3CC3)cc2)C[C@@H]1C1CCCCC1`: the Potency was 23.5 µM (active) in [13]; 7.43 µM (active) in assay [14]; 18.7 µM (active) in assay [2]; 18.7 µM (active) in assay [3]; 14.8 µM (active) in assay [4]; 16.6 µM (active) in [15]. In addition, the Potency in [5] is 23.5 µM (active); in [6], 8.33 µM (active); in assay [7], 10.5 µM (active); in assay [8] it was 8.33 µM (active); in [16] it was 9.35 µM (active); in assay [9], 8.33 µM (active). Besides, the Potency in assay [17] was 7.43 µM (active); in assay [12], 8.33 µM (active).

For the compound `CNC(=O)[C@H](CC1=CN=C2C=CCC=C12)NC(=O)[C@@H](CC(=O)NO)CC(C)C`, the Potency entry in assay [1] and in assay [11] was “inactive” throughout. Besides, the Potency was 0.059 µM (active) in [14] and 18.7 µM (active) in assay [18]. The viability in [5] was 109%.

For the compound `OC[C@H]1O[C@@H](Oc2ccc(O)cc2)[C@H](O)[C@@H](O)[C@H]1O`, the Potency entry in [13], in assay [14], in assay [2], in [15], in [9] and in assay [11] was “inactive” throughout. Moreover, the Potency result in [12] was “inactive”. Also, the Potency was 7.43 µM (active) in assay [16] and 9.35 µM (active) in assay [18].

With `CCOC(=O)N1c2ccc(C(F)(F)F)cc2[C@@H](N(Cc2cc(C(F)(F)F)cc(C(F)(F)F)c2)C(=O)OC)C[C@H]1CC`, the Potency is 4.69 µM (active) in [13]; 5.26 µM (active) in [2]; 4.69 µM (active) in assay [4]; 3.32 µM (active) in assay [15]; 9.35 µM (active) in assay [11]. In addition, the Potency result in assay [14], in assay [3] and in assay [9] was “inactive” in each case.

For `NC(=O)c1noc([C@H](CCCC2CCCCC2)CC(=O)NO)n1`, the Potency entry in [13], in assay [14] and in assay [12] was “inactive” in each case. The Potency was 3.32 µM (active) in assay [3]; 16.6 µM (active) in assay [4]; 23.5 µM (active) in assay [15]; 13.2 µM (active) in assay [5]; 20.9 µM (active) in assay [6]; 23.5 µM (active) in [7]. Moreover, the Potency is 18.7 µM (active) in assay [19], 16.6 µM (active) in assay [9], 10.5 µM (active) in assay [10] and 20.9 µM (active) in assay [11].

Take `COc1ccnc(CS(=O)c2nc3ccc(OC(F)F)cc3[nH]2)c1OC` (stereo unspecified): the Potency result in assay [1], in assay [2], in assay [4], in assay [6], in assay [19] and in assay [10] was “inactive” throughout. In addition, the Potency result in assay [11] and in assay [12] was “inactive” each time. The viability in assay [5] is 150%. Also, the Potency in assay [7] was 20.9 µM (active).

Take `COC(=O)N1CCN(Cc2cccc(NC(=O)Nc3ccc(C)nc3)c2F)CC1`: the Potency in assay [1] was 16.6 µM (active). Besides, the Potency result in assay [2], in [15], in assay [6], in assay [7], in assay [8] and in [10] was “inactive” each time. In [11], the Potency result is “inactive”.

Consider `Cc1cccc(-c2[nH]c(C(C)(C)C)nc2-c2ccc3c(c2)OCO3)n1`, for which the Potency in [13] was 20.9 µM (active); in assay [14], 2.35 µM (active); in assay [2] it was 18.7 µM (active); in assay [3], 9.35 µM (active); in [4] it was 14.8 µM (active); in assay [15], 1.87 µM (active). The Potency in assay [5] was 20.9 µM (active); in [6] it was 16.6 µM (active); in assay [7], 2.96 µM (active); in assay [8], 1.05 µM (active); in assay [16], 0.743 µM (active); in assay [18], 0.743 µM (active). Besides, the Potency in assay [19] is 1.18 µM (active); in assay [9], 0.833 µM (active); in assay [10], 16.6 µM (active); in assay [17], 16.6 µM (active); in assay [12], 16.6 µM (active).

With `CCN1C[C@H](C)n2c(c(O)c3c(=O)n(Cc4ccc(F)c(Cl)c4)nc(C(=O)NC)c32)C1=O`, the Potency result in assay [13], in assay [14], in assay [2], in [15], in [6] and in assay [7] was “inactive” in each case. The Potency result in assay [18], in assay [19], in assay [11] and in assay [17] was “inactive” throughout. Also, the Potency in assay [12] is 13.2 µM (active).

For the compound `O=C(O)CCNc1cc(N2CCc3ccccc3CC2)nc(-c2ccccn2)n1`, the Potency result in [1], in assay [6], in assay [7], in [19], in [10] and in assay [11] was “inactive” throughout. In addition, in assay [17], the Potency result was “inactive”. The figures for the Potency in assay [4], in assay [15] and in [8] were 23.5 µM (active), 5.26 µM (active) and 20.9 µM (active), respectively.

For the compound `NC[C@H]1O[C@H](O[C@@H]2[C@@H](O)[C@@H](O[C@H]3O[C@H](CO)[C@@H](O)[C@H](N)[C@@H]3O)[C@H](N)C[C@@H]2N)[C@H](O)[C@@H](O)[C@H]1O`, the Potency entry in assay [13], in [14], in assay [2], in assay [15], in assay [7] and in assay [8] was “inactive” each time. Moreover, the Potency entry in [19], in [9], in assay [11] and in assay [17] was “inactive” throughout. Besides, the viability in assay [5] was 120%. Further, the Potency in assay [16] was 16.6 µM (active).

As to `CCC(C)SSc1ncc[nH]1` (stereo unspecified), the Potency in assay [13] was 11.8 µM (active); in assay [14] it was 2.96 µM (active); in assay [2] it was 4.18 µM (active); in [3] it was 3.72 µM (active); in [4], 5.26 µM (active); in assay [15], 3.72 µM (active). Further, the Potency in assay [5] is 11.8 µM (active); in assay [6], 4.69 µM (active); in [7], 7.43 µM (active); in assay [8], 5.26 µM (active); in assay [16], 13.2 µM (active); in assay [18] it was 8.33 µM (active). The Potency in assay [19] is 3.72 µM (active); in assay [9], 7.43 µM (active); in [10] it was 23.5 µM (active); in assay [11] it was 5.9 µM (active); in assay [12] it was 9.35 µM (active).
